For 70 compounds, inhibition results are on record in PubChem BioAssay AID743449 (Broad Institute, 2014).

Where “and” joins values, the source holds several entries; their conditions need not be identical. Equal entries are not always repeated. Screen size: about 9,900 compounds; about 90 (0.9%) were called active. Not shown: some 2% with an inconclusive outcome.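 The calls were made as follows: active = mean normalized replicate activity at least 50 and at least half of replicates each reaching 50; inconclusive = only one of the two criteria met; inactive = neither criterion met.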 The full list was thinned out, with actives kept by preference.

A short description of the assay: YAP1 pathway inhibitors via CTGF transcript, primary screen, DLD1 colon cancer cells, RT-qPCR, single point (AID 743449).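 Also: 0% = neutral control wells and 100% = dasatinib control wells; higher means stronger suppression of CTGF expression like dasatinib.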 The note with it: DLD1 CTGF mRNA qPCR, 24 h; at 12.5 µM; stronger effect = higher value.
Turning to `COc1ccccc1NC(=O)N1CCCCN2[C@H](C1)[C@@H](c1ccc(-c3cccc(C#N)c3)cc1)[C@@H]2CO`, the inhibition was -9.55% (inactive).
In the case of `O=C(CN1CCOCC1)N1CC(=O)N2[C@H](CO)[C@H](c3ccc(-c4cccc(F)c4)cc3)[C@@H]2C1`, the inhibition was -2.97% (inactive).
With `C[C@@H]1CN([C@@H](C)CO)C(=O)c2cc(NC(=O)Nc3cccc4ccccc34)ccc2O[C@@H](C)CCCCO[C@@H]1CN(C)Cc1ccc(C(F)(F)F)cc1`, the inhibition was -20.9% (inactive).
With `CN1CCN(C(=O)C[C@@H]2CC[C@H]3[C@@H](COc4ccc(NC(=O)C5CCOCC5)cc4C(=O)N3C)O2)CC1` the figure was 51.1% (active).
With `N#Cc1cccc(-c2ccc3c(c2)[C@@H]2[C@@H](CCN2S(=O)(=O)c2ccc(F)cc2)[C@H](CO)N3)c1` the figure was 63% (active); with `COc1ccc2c3c(n(C)c2c1)[C@@H](CO)N(CC1CC1)CC31CN(S(=O)(=O)c2cn(C)cn2)C1`, 10% (inactive); with `COc1ccc(CN(C)C[C@H]2Oc3ccc(NC(=O)Nc4ccc5c(c4)OCO5)cc3CC(=O)N([C@@H](C)CO)C[C@H]2C)cc1`, 57.9% (active).
Consider `CCN1[C@@H]2c3ccc(C4=CCCC4)c(=O)n3C[C@@H]2[C@@H](CO)[C@@H]1C(=O)NC1Cc2ccccc2C1`, for which the inhibition was -18.3% (inactive).
With `CO[C@H]1CC[C@H]2CCOc3c(C#N)cccc3C(=O)N(C)C[C@@H](OC)[C@@H](C)C(=O)N(C)C[C@H]1O2` the figure was -18.4% (inactive); with `O=C1N[C@H](Cc2ccccc2)COCc2cnnn2CC[C@@H]1Cc1ccc(-c2ccccc2)cc1`, 10.4% (inactive).
In the case of `COc1ccc(C(=O)N2C[C@H]3[C@@H](c4ccccc42)[C@@H](CO)N3Cc2ccccc2Cl)cc1` it was -11.9% (inactive).
With `O=C(Nc1ccc2c(c1)[C@@H]1C[C@H](CC(=O)N3CCc4ccccc4C3)O[C@H](CO)[C@@H]1O2)c1ccc2c(c1)OCO2` the figure was -19.3% (inactive); with `O=C(NCc1cccc(F)c1)[C@H]1[C@H](CO)[C@H]2Cn3c(ccc(-c4ccncc4)c3=O)[C@@H]1N2CC1CC1`, -29.8% (inactive).
For `O=C(Nc1ccc2c(c1)[C@H]1C[C@H](CC(=O)N3CCc4ccccc4C3)O[C@H](CO)[C@H]1O2)c1ccc2c(c1)OCO2`, the inhibition was 17% (inactive).
With `C[C@H]1CC=CC[C@H](c2ccc(F)cc2)NC(=O)[C@H](Cc2ccccc2)N(C)C(=O)c2ccccc2O1` (mixture of isomers) the figure was -3.91% (inactive).
`O=C(c1cccc(F)c1)N1CCCCN2[C@@H](CO)[C@H](c3ccc(C#CC4(O)CCCC4)cc3)[C@@H]2C1`: the inhibition was 68.7% (active).
Turning to `CCCNC[C@@H]1[C@@H](c2ccc(C3=CCCCC3)cc2)[C@@H](CO)N1C(=O)C1CCC1`, the inhibition is -79.5% (inactive).
On to `CCCNC(=O)N1[C@@H]2Cn3c(cccc3=O)[C@H]1[C@@H](C(=O)N1CCC(Cc3ccccc3)CC1)[C@@H]2CO`, for which the inhibition is -24.7% (inactive).
With `COC(=O)C[C@H]1CC[C@@H](N)[C@@H](CO)O1` the figure was 15.9% (inactive); with `Cc1ccc(S(=O)(=O)N[C@H]2C=C[C@H](CC(=O)NCc3ccc(Cl)c(Cl)c3)O[C@H]2CO)cc1`, 52.5% (active).
In the case of `Cc1ccc(S(=O)(=O)N[C@H]2C=C[C@H](CC(=O)NCc3ccc(Cl)c(Cl)c3)O[C@@H]2CO)cc1` it was -5.24% (inactive).
Turning to `CN(C)C(=O)c1cc2c(c(-c3cccc(C4=CCCCC4)c3)n1)[C@@H](CCO)N(S(C)(=O)=O)C2`, the inhibition was -7.52% (inactive).
Take `COc1ccc(S(=O)(=O)Nc2ccc3c(c2)C(=O)N([C@@H](C)CO)C[C@@H](C)[C@@H](CN(C)Cc2ccc(C(F)(F)F)cc2)OCCCC[C@H](C)O3)cc1`: the inhibition was -37.9% (inactive).
In the case of `CC(C)(C)[S@@](=O)N1Cc2cc(C(=O)NCCN3CCCC3)nc(-c3cccc(-c4ccc(C#N)cc4)c3)c2[C@H]1CCO`, the inhibition was -8.4% (inactive).
In the case of `CO[C@@H]1CN(C)C(=O)c2ccc(NC(=O)c3nc4ccccc4s3)cc2OC[C@@H](C)N(Cc2cccnc2)C[C@H]1C`, the inhibition is 68.4% (active).
In the case of `C[C@@H]1CCCCO[C@@H](CN(C)CC2CCCCC2)[C@@H](C)CN([C@@H](C)CO)C(=O)c2cc(NS(C)(=O)=O)ccc2O1` it was 2.58% (inactive); in that of `C[C@@H]1CN([C@@H](C)CO)C(=O)c2ccccc2-c2ccccc2CO[C@H]1CN(C)C(=O)Nc1ccc(-c2ccccc2)cc1`, 73.6% (active); in that of `CCCC(=O)Nc1ccc2c(c1)C(=O)N(C)C[C@H](OC)[C@@H](C)CN(C(=O)c1ccccn1)[C@@H](C)CO2`, 25.7% (inactive).
In the case of `C[C@@H]1CN([C@H](C)CO)C(=O)c2ccccc2-c2ccccc2CO[C@@H]1CN(C)C(=O)Nc1ccc(-c2ccccc2)cc1` it was 39.6% (inactive); in that of `CCCNC(=O)N1[C@H](C#N)[C@@H](c2ccc(C#Cc3cccc(F)c3)cc2)[C@@H]1CO`, 69.7% (active); in that of `CCCNC(=O)N(C)C[C@H]1[C@H](c2ccccc2)[C@@H](CO)N1C(=O)c1ccccc1`, 13.1% (inactive).
With `O=C(C[C@H]1CC[C@H]2[C@@H](COC[C@@H](O)CN2C(=O)c2ccc(F)cc2)O1)N1CCCCC1` the figure was -4.99% (inactive); with `COCc1cn(CC[C@@H]2CC[C@@H](NC(=O)Nc3c(C)noc3C)[C@@H](CO)O2)nn1`, 4.39% (inactive).
As to `COc1ccc(CN(C)C[C@@H]2Oc3ccc(NC(=O)Nc4ccc5c(c4)OCO5)cc3CC(=O)N([C@@H](C)CO)C[C@H]2C)cc1`, the inhibition is 13.9% (inactive).
With `CCC(=O)N1Cc2cc(C(=O)NCc3cccc(F)c3)nc(-c3cccc(C4=CCCC4)c3)c2[C@H]1CCO` the figure was 50.2% (active); with `CC(C)[C@H]1CC=CC[C@@H](C)Oc2ccccc2C(=O)N(C)[C@H](C(C)C)C(=O)N1` (mixture of isomers), 34.9% (inactive).
For `CO[C@@H](CN(C)S(=O)(=O)c1ccc(C)cc1)[C@H](C)CN([C@@H](C)CO)S(=O)(=O)c1cccc(Cl)c1`, the inhibition is 78.9% (active).
In the case of `COc1ccccc1-c1cccc(-c2nc(C(=O)NCc3ccncc3)cc3c2[C@@H](CCO)N([S@](=O)C(C)(C)C)C3)c1` it was 20% (inactive); in that of `O=C(c1cnccn1)N1C[C@@H]2N[C@H](C1)C2c1ccc(/C=C/c2ccccc2)cc1` (stereo not given in full), -30.1% (inactive) and 19.5% (inactive); in that of `C[C@H](CO)N1C[C@H](C)[C@@H](CN(C)C(=O)Nc2ccc3c(c2)OCO3)Oc2c(NC(=O)c3nc4ccccc4s3)cccc2C1=O`, 46.6% (inactive).
In the case of `Cc1ccc(S(=O)(=O)Nc2ccc3c(c2)CC(=O)N([C@@H](C)CO)C[C@H](C)[C@@H](CN(C)S(=O)(=O)c2ccccc2)O3)cc1` it was -31.9% (inactive); in that of `C[C@H](CO)N1C[C@H](C)[C@H](CN(C)C(=O)Nc2ccc(C(F)(F)F)cc2)Oc2c(NC(=O)c3ccc(-c4nccs4)cc3)cccc2C1=O`, -20.1% (inactive).
In the case of `COc1ccc2c3c([nH]c2c1)[C@H](CO)NCC31CN(C(=O)Nc2c(C)noc2C)C1` it was -10.8% (inactive); in that of `COCC#Cc1ccc([C@@H]2[C@@H](CO)N3CCCCN(C(=O)NC4CCCC4)C[C@@H]23)cc1`, -25.3% (inactive).
Consider `O=C(Nc1ccc2c(c1)[C@@H]1C[C@H](CC(=O)N3CCc4ccccc4C3)O[C@@H](CO)[C@@H]1O2)c1ccc2c(c1)OCO2`, for which the inhibition was -4.94% (inactive).
In the case of `COc1ccccc1NC(=O)N1CCCCN2[C@H](CO)[C@H](c3ccc(-c4cccc(C#N)c4)cc3)[C@H]2C1` it was 19.1% (inactive).
In the case of `O=C(C[C@@H]1CC[C@@H](NC(=O)C2CCOCC2)[C@@H](CO)O1)NCC1CCCCC1` it was -39.2% (inactive); in that of `NCC[C@H]1CC[C@H](NC(=O)NC2CCCCC2)[C@@H](CO)O1`, 23.6% (inactive); in that of `CC(C)NC(=O)N[C@@H]1CC[C@H](CC(=O)NCCCN(C)C)O[C@@H]1CO`, 50.2% (active).
In the case of `CCCC(=O)Nc1ccc2c(c1)C(=O)N(C)[C@H]1CC[C@@H](CC(=O)N3CCCCC3)O[C@@H]1CO2` it was -2.53% (inactive); in that of `O=C(CN1CCOCC1)N[C@@H]1CC[C@@H](CCn2cc(C3CC3)nn2)O[C@H]1CO`, -8.58% (inactive).
For `CO[C@H]1CN(C)C(=O)c2ccc(NC(=O)c3nc4ccccc4s3)cc2OC[C@@H](C)N(Cc2cccnc2)C[C@@H]1C`, the inhibition was 1.26% (inactive).
In the case of `O=C(Nc1ccc(C(F)(F)F)cc1)Nc1ccc2c(c1)[C@H]1C[C@H](CC(=O)N3CCc4ccccc4C3)O[C@H](CO)[C@H]1O2` it was 41.9% (inactive).
As for `C[C@H](CO)N1C[C@H](C)[C@@H](CN(C)S(=O)(=O)c2cccs2)Oc2ccc(NC(=O)Nc3cccc4ccccc34)cc2C1=O`, the inhibition was 3.66% (inactive).
`C[C@@H]1CN([C@H](C)CO)C(=O)Cc2cc(NS(=O)(=O)c3cccs3)ccc2O[C@@H]1CN(C)CC1CCCCC1`: the inhibition was 1.75% (inactive).
Regarding `Cc1ccc(S(=O)(=O)Nc2ccc3c(c2)C(=O)N([C@H](C)CO)C[C@H](C)[C@@H](CN(C)S(=O)(=O)c2cccs2)OCCCC[C@H](C)O3)cc1`, the inhibition was -31% (inactive).
With `COc1ccc2c3c(n(C)c2c1)[C@@H](CO)N(Cc1ccncc1)CC31CN(C(=O)C2CCCCC2)C1` the figure was 2.18% (inactive); with `O=C(Nc1ccc2c(c1)[C@H]1C[C@@H](CC(=O)N3CCc4ccccc4C3)O[C@H](CO)[C@H]1O2)c1ccc2c(c1)OCO2`, 56.2% (active).
Consider `C[C@@H]1CN([C@H](C)CO)C(=O)c2ccccc2-c2ccccc2CO[C@@H]1CN(C)Cc1cccc2c1OCCCO2`, for which the inhibition is 59.4% (active).
With `COc1ccc2c3c(n(C)c2c1)[C@@H](CO)N(C(=O)Nc1ccc(F)cc1)CC31CCN(C(=O)c2ccc3c(c2)OCO3)CC1` the figure was 8.8% (inactive); with `CCCC(=O)N1CC2(C1)CN(CC1CC1)[C@@H](CO)c1[nH]c3cc(OC)ccc3c12`, -16.5% (inactive).
For `CO[C@@H](CN(C)S(=O)(=O)c1ccc(C)cc1)[C@@H](C)CN([C@@H](C)CO)S(=O)(=O)c1cccc(Cl)c1`, the inhibition is 38.7% (inactive).
With `Cc1noc(C)c1S(=O)(=O)N(C)C[C@H]1OCCCC[C@H](C)Oc2ccc(NC(=O)CCC(F)(F)F)cc2C(=O)N([C@@H](C)CO)C[C@@H]1C` the figure was 8.01% (inactive).
With `CCC(=O)N1C[C@H](C)[C@@H](OC)CN(C)C(=O)c2ccc(NC(=O)CC(F)(F)F)cc2OC[C@@H]1C` the figure was -9.99% (inactive); with `CC(C)(C)S(=O)N1Cc2cc(C(=O)NCc3ccc4c(c3)OCO4)nc(-c3cccc(-c4cc5ccccc5o4)c3)c2[C@H]1CCO` (stereo not given in full), 20.7% (inactive).
With `COc1cccc(C#Cc2ccc3c(c2)O[C@@H](CN(C)C(=O)CN2CCOCC2)[C@@H](C)CN([C@@H](C)CO)S3(=O)=O)c1` the figure was 50.7% (active).
Regarding `Cc1ccccc1-c1ccc([C@H]2[C@@H](CO)N3CCCCN(S(=O)(=O)Cc4ccccc4)C[C@H]23)cc1`, the inhibition is -18.5% (inactive).
For `C[C@@H]1CN([C@@H](C)CO)C(=O)c2ccccc2-c2ccccc2CO[C@@H]1CN(C)Cc1ccccc1C(F)(F)F`, the inhibition was -64.4% (inactive).
With `COc1ccc2c3c([nH]c2c1)[C@H](CO)N(C(=O)c1ccccn1)CC31CCN(S(C)(=O)=O)CC1` the figure was -21.9% (inactive); with `CC(=O)N1C[C@@H]2N[C@H](C1)C2c1ccc(-c2ccccc2)cc1` (stereo not given in full), -22.3% (inactive).
